About 79,000 compounds went through this panel and 15% of them were active in at least one assay; those are over-represented in the sample as a whole. Unmarked numbers belong to inactive results. Active and inactive are the calls of the source. Cut-off read from the data, not from the text of the source: active = growth inhibition above about 70%; inactive = the rest.
Columns and labels:
[1] = NCI Yeast Anticancer Drug Screen. Data for the rad50 strain (AID 155);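 note: 0% = growth of vehicle-only cultures of the same strain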; conditions: S. cerevisiae rad50 strain growth inhibition; at 50.0 µM; active compounds read high
How it was run: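 Genetically altered yeast (DNA repair pathway); compound treatment; growth inhibition vs vehicle ctrl.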

[2] = NCI Yeast Anticancer Drug Screen. Data for the mec2-1 strain (AID 157); conditions: S. cerevisiae mec2-1 strain, at 50.0 µM, active compounds read high
How it was run: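 Each compound was tested on mec2-1 yeast, a strain altered in DNA damage repair or cell cycle control. Growth inhibition is reported relative to vehicle.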

[3] = NCI Yeast Anticancer Drug Screen. Data for the sgs1 mgt1 strain (AID 161);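 note: 0% = growth of cultures given vehicle only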; conditions: S. cerevisiae sgs1 mgt1 strain, at 50.0 µM, active compounds read high
How it was run: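 Mutant yeast exposed to compound; growth scored against vehicle-only wells.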

[4] = NCI Yeast Anticancer Drug Screen. Data for the cln2 rad14 strain (AID 165);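 note: 0% = growth equal to vehicle treated cultures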; conditions: S. cerevisiae cln2 rad14 strain, at 50.0 µM, active compounds read high
How it was run: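 Test compounds were added to cln2 rad14 yeast cultures; inhibition of growth was then determined by comparison with vehicle treatment.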

[5] = NCI Yeast Anticancer Drug Screen. Data for the bub3 strain (AID 167); conditions: S. cerevisiae bub3 mutant strain, at 50.0 µM, active compounds read high
How it was run: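 Yeast carrying a defined mutation is treated with each compound, and growth is compared with that of vehicle-exposed cells to give inhibition.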

[6] = NCI Yeast Anticancer Drug Screen. Data for the mlh1 rad18 strain (AID 175); conditions: S. cerevisiae mlh1 rad18 strain growth inhibition; at 50.0 µM; active compounds read high
How it was run: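 Inhibition values reflect reduced growth of mutant yeast versus vehicle-treated controls following compound exposure; the mutations affect DNA damage repair.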

| SMILES | growth inhibition [1] | growth inhibition [2] | growth inhibition [3] | growth inhibition [4] | growth inhibition [5] | growth inhibition [6] |
| --- | --- | --- | --- | --- | --- | --- |
| O=C1c2ccccc2C(=O)c2c(Cl)cccc21 | 56.6% | 4.7% | -19.2% | -39.5% | -9.35% | 7.35% |
| COc1ccc(CC(=O)O)cc1OC | 23.9% | 0.55% | 17.6% | -24.4% | -5.95% | 23.9% |
| CC(=O)Nc1cc(C)ccn1 | 1.2% | 0.6% | 10.6% | -35% | -2.95% | 19.4% |
| O=C1c2ccccc2-c2ccc(-c3ccc4c5c(cccc35)C(=O)c3ccccc3-4)c3cccc1c23 | -21.9% | -27.6% | -7.9% | -0.85% | -31.3% | -34.2% |
| CC(C)(C)OC(=O)N(CCCCNC(=O)c1ccccc1)CCCNC(=O)c1ccccc1 | 13.4% | -8.5% | -30% | -26.5% | -36.5% | -64% |
| N#C/C(=C\n1c(=S)[nH]c2ccccc21)c1nc2ccccc2s1 | -2.85% | -4.45% | -9.15% | -4.15% | 4.25% | 36.8% |
| COc1cc(C2(C)SCCCS2)cc(OC)c1OC | -10.9% | -8.1% | -4.05% | 0.2% | 25.8% | -15.3% |
| CCOC(=O)c1c(Br)c(-c2ccc(OC)cc2)c(Br)n1C | -12.8% | 9.8% | -22.2% | -48% | -39% | -5.95% |
| Cc1cc2c3ccccc3n(C)c2c2c1C(=O)c1ccccc1C2=O | 15.8% | 28% | 3.3% | 5.45% | 17.4% | 11.2% |
| CCC(Cc1ccccc1)OC(=O)c1ccccc1C(=O)O (configuration not stated) | -16.2% | -10.8% | 8% | -43.3% | -6.85% | 1.9% |
| CN1N=Nc2ccccc2C1(O)c1ccccc1 (configuration not stated) | 8.7% | -3.05% | 0.25% | -18.6% | -11.9% | 6.9% |
| NC(=O)N/N=C/c1cccc(O)c1O | 6% | -6.2% | -24.7% | -10.2% | -2.9% | 5.75% |
| CC(=O)Nc1ccc(/C=C(\NC(=O)c2ccccc2)C(=O)NNS(=O)(=O)c2ccc(C)cc2)cc1 | 21.6% | 17.7% | -9.3% | -5.5% | -4.2% | 21.4% |
| CN(CCc1ccccn1)C(=S)N/N=C/c1ccccn1 | 77% (active) | 83.8% (active) | 91% (active) | 89.7% (active) | 89.8% (active) | 91% (active) |
| CC[C@@H]1CN(C)[C@H]2Cc3c([nH]c4ccccc34)C(=O)C[C@H]1C2C(=O)OC (some centres not stated) | 13.5% | -14.5% | -19.6% | -47.3% | -26.2% | 18.7% |
| CC(=O)OC(C)C(=O)C1c2cccc(O)c2C(=O)c2c(O)cc(C)cc21 (configuration not stated) | 35.6% | 19.1% | 19.9% | 31.4% | 23.9% | 26.6% |
| CN(C)CCNS(=O)(=O)N(C)C | -25.1% | -25.1% | -24.4% | 7.45% | -51.8% | 8.45% |
| C[S+]1Cc2nc3ccccc3n2C1c1c(F)cccc1F (configuration not stated) | 4.65% | -19.2% | -1.75% | 12.8% | -14.7% | 2.35% |
| C=CCOC(=O)CCC(CCC(=O)OCC=C)C(C)=O | -25.4% | -19.4% | 0.55% | -9.6% | 4.1% | -11.5% |

| SMILES | growth inhibition [1] | growth inhibition [2] | growth inhibition [3] | growth inhibition [4] | growth inhibition [5] | growth inhibition [6] |
| --- | --- | --- | --- | --- | --- | --- |
| COc1ccc(C(NCCn2cnc3c2c(=O)n(C)c(=O)n3C)c2ccccc2)cc1 (configuration not stated) | 19.4% | 4.05% | 11.2% | -33.6% | -4.5% | 18.8% |
| C=C(C)C(=O)Nc1ccc(-n2[nH]c(C)c(N=Nc3ccc(N(C)C)cc3)c2=O)cc1 | 6.95% | -5.5% | -14.6% | -36% | -2.55% | 1.85% |
| O=C(Cc1ccccc1)NC(CSSCC(NC(=O)Cc1ccccc1)C(=O)O)C(=O)O (configuration not stated) | 26.3% | 10.8% | 36.6% | -37.1% | 3.2% | 11.1% |
| C=C1CC23CC[C@H]4[C@@](C)(CCC[C@@]4(C)C(=O)OC4OC(CO)C(O)C(O)C4O)[C@@H]2CC[C@@]1(OC1OC(CO)C(O)C(O)C1OC1OC(CO)C(O)C(O)C1O)C3 (some centres not stated) | -6.6% | -38.5% | -38.1% | 25.4% | -39.4% | -16% |
| C=CCC(C)C(=O)NNC(=O)C(C)CC=C (configuration not stated) | -11.8% | -9.15% | -1.85% | -13.3% | -12.2% | 11.8% |
| O=C(Cl)N(C1CCCCC1)C1CCCCC1 | -19% | -8.8% | -1.5% | -10.9% | 2.35% | -12.9% |
| Cc1cccc(Cl)c1NC(=O)C(Cl)Cl | 6.35% | 9.75% | 8% | 4.55% | 17.3% | 14.9% |
| CC(C)(C(=Nc1ccc([N+](=O)[O-])cc1)N1CCOCC1)c1ccccc1 | 9% | 6.7% | 5.05% | 34.6% | 32.1% | 22.6% |
| Cc1[nH]c(C)c2ccc(=O)ccc12 | -51.4% | -8.35% | -16.6% | -58.2% | -2% | -7.65% |
| CCN(CC)CCn1ncc2ccc3c(c(=O)c4cccnc4n3CCN(CC)CC)c21 | 9% | 16.8% | 13.2% | 27.8% | 11.6% | 10.9% |
| Cc1cccc(Cl)c1N=Nc1c(N)nc(N)[nH]c1=O | 15.8% | -20.8% | -5.1% | -4.8% | -0.35% | -0.5% |
| Nc1nc(-c2ccc(-c3ccccc3)cc2)cc(=O)[nH]1 | 0.25% | 27.6% | -4.8% | -8.25% | 7.5% | -25.8% |
| O=C(OCC(OC(=O)c1ccccc1)C(OC(=O)c1ccccc1)C(O)C(O)CO)c1ccccc1 (configuration not stated) (tested in a mixture with another compound) | -6.8% | -4.1% | 9.55% | -17.9% | -12.2% | 28.6% |
| C[N+](C)(C)CC(=O)N/N=C(\C(=O)Nc1ccc(Cl)cc1)C1C(=O)N(c2ccccc2)N=C1N (configuration not stated) | -15.4% | 1.25% | -14.8% | -13.8% | -6.95% | 17.6% |
| C(=C\c1ccc(OCc2ccccc2)cc1)/c1ccc(OCc2ccccc2)cc1 | -5.5% | -13.7% | -13.6% | -7.6% | -24.6% | -26% |
| N#C/C(=C\c1ccco1)C(=O)c1ccco1 | 19.4% | 15.1% | 28.2% | 13.8% | 38.7% | 34.6% |
| O=C(Nc1ccc(Cl)c(Cl)c1)OCC1CC2C=CC1C2 (configuration not stated) | 95.2% (active) | 97.8% (active) | 97.3% (active) | 94.8% (active) | 94.9% (active) | 95% (active) |
| N#CN=C(N)NC(=O)/C=C/C=C/c1ccc(Cl)cc1 | 5.8% | 16.8% | 0.8% | 9.8% | 38% | 24.8% |

Reference: PubChem BioAssay (NCI)
